The test system of assay [1] is Wnt5a (protein binding on small-molecule microarray). Description: small molecules binding Wnt5a protein – biophysical, small-molecule microarray, 635/667 nm fluorescence, primary screen (AID 1142).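 Note: fluorescence read at 667 nm with signal to noise per printed feature.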 Particulars: 635 nm fluorescence, higher = more signal.
Assay [2] in a line: ATP-based viability of Huh7 replicon cells – cell-based, CellTiter-Glo luminescence, basal, 48 h, cytotoxicity control for HCV replication inhibitor project, primary screen (AID 1143).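 Note: Huh7 hepatoma cells carrying a hepatitis C replication reporter with no stimulus; test concentration not given here.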 Particulars: higher = more signal, called active from +8 up or from −8 down. For orientation: Replicon systems follow genome replication, usually without infectious particles.
A short description of assay [3]: Pseudomonas biofilm growth suppression – PAO1 strain, BacTiter-Glo luminescence, LB-PBS, primary screen (AID 1144). Particulars: P. aeruginosa PAO1 biofilm, 12 h, higher = more signal.
Assay [4] is described as follows: basal CRE-LacZ reporter activity in PC12 – cell-based, unstimulated, primary screen (AID 1145). Particulars: no forskolin, luminescence, 4.5 h, higher = more signal, called active from +8 up or from −8 down.
Assay [5] can be described thus: forskolin-driven CRE-LacZ activity in PC12 – cell-based, CRE-LacZ reporter, forskolin-stimulated, primary screen (AID 1146).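 Note: PC12 cells with 6xCRE LacZ reporter stimulated by forskolin 10 µM; beta-galactosidase reporter signal reflecting CREB driven transcription.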 Particulars: luminescence, 4.5 h, higher = more signal, called active from +8 up or from −8 down.
Assay [6] concerns the target Streptavidin (Streptomyces avidinii) (UniProt P22629). Description: compounds binding control protein streptavidin – biophysical, small-molecule microarray, 635/667 nm fluorescence, artefact control for SMM compound annotation, primary screen (AID 1147).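 Note: signal reflects streptavidin binding to arrayed compounds as a control protein.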 Particulars: higher = more signal.
Assay [7] can be described thus: probe aInhba binding on compound microarray – biochemical, small-molecule microarray, 635/667 nm fluorescence, primary screen (AID 1148).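 Note: score merges 667nm spot fluorescence with signal-to-noise for antibody binding to printed compounds.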 Particulars: higher = more signal.
The target in assay [8] is Torsin-1A (Homo sapiens) (UniProt O14656). Description: TOR1A wild-type binding on microarray – cell lysate, small-molecule microarray, lysate, 635/667 nm, primary screen (AID 1149). Particulars: COS7 hTOR1A-WT lysate, 635 nm fluorescence, higher = more signal.
Sequence of Torsin-1A (Homo sapiens) (O14656 whole entry, looked up): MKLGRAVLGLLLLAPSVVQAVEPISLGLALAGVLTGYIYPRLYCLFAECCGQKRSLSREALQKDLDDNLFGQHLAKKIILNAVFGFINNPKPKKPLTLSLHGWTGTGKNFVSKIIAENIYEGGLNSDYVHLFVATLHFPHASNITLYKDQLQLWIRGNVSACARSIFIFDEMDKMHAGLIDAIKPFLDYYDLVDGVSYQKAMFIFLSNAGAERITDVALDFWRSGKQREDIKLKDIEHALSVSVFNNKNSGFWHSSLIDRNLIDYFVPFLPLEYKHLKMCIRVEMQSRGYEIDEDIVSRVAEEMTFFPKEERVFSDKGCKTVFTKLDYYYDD
For assay [9] the target is unchanged. Put plainly: torsin A mutant lysate binding on microarrays – cell lysate, small-molecule microarray, COS7 lysate, 635/667 nm fluorescence, primary screen (AID 1150).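 Note: score pools 667 nm emission and signal to noise measuring lysate protein binding.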 Particulars: COS7 hTOR1A mutant lysate, 635 nm fluorescence, higher = more signal.
The test system of assay [10] is Sonic hedgehog protein (Shh). Put plainly: Sonic hedgehog microarray binding compounds – biochemical, small-molecule microarray, 635/667 nm fluorescence, primary screen (AID 1151).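 Note: Shh protein binding to compounds spotted on small-molecule microarray slides; score combines spot fluorescence intensity with signal-to-noise across triplicate slides.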 Particulars: 635 nm fluorescence, higher = more signal.
Assay [11] in a line: optical density shifts of acrAB sulA E. coli – strain DRC41, OD650, 48 h, E. coli filamentation inducer project, primary screen (AID 1152).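 Note: E. coli MC1000 strain DRC41 lacking acrAB efflux pump and sulA.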 Particulars: higher = more signal, called active from +8 up or from −8 down.
Assay [12] can be described thus: probe aLefty1 binding on compound microarray – biochemical, small-molecule microarray, 635/667 nm fluorescence, primary screen (AID 1153).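 Note: score merges spot fluorescence with signal-to-noise ratio from the scanned slide images.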 Particulars: higher = more signal.
A short description of assay [13]: plasmodial surface anion channel blockers, osmotic lysis – cell-based, P. falciparum Indochina, OD700, 1 h, primary screen (AID 1154). Particulars: P. falciparum Indochina infected RBC osmotic lysis, higher = more signal, called active from +8 up or from −8 down.
Assay [14] in a line: plasmodial surface anion channel blockers, osmotic lysis – cell-based, P. falciparum Indochina, OD700, 2 h, primary screen (AID 1155).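 Note: lysis reports solute entry through the parasite surface anion channel PSAC.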 Particulars: P. falciparum Indochina infected erythrocytes, higher = more signal, called active from +8 up or from −8 down.
Assay [15] in a line: changes in parasitized red cell lysis, either direction – P. falciparum Indochina, OD700, 3 h, PSAC antagonist project, primary screen (AID 1156). Particulars: P. falciparum-infected erythrocytes, osmotic lysis, higher = more signal, called active from +8 up or from −8 down.
Assay [16] can be described thus: plasmodial surface anion channel blockers, osmotic lysis – cell-based, P. falciparum Indochina, OD700, 18 h, primary screen (AID 1157). Particulars: P. falciparum Indochina infected erythrocytes, osmotic lysis OD700, 18 h; higher = more signal, called active from +8 up or from −8 down.
The nature of assay [17]: S6 kinase pathway phospho-S6 level changes – cell-based, A549, cytoblot, luminescence, serum-stimulated, primary screen (AID 1158).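 Note: serum-stimulated A549 lung adenocarcinoma cells; signal is phosphorylated S6 detected by cytoblot immunostaining with HRP secondary.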 Particulars: 5 h, higher = more signal.
The target of assay [18] is NADPH oxidase 2 (Homo sapiens) (UniProt P04839). Description: compounds shifting NOX2 Amplex Red fluorescence – cell-based, HEK293-NOX2, PMA-stimulated, NOX inhibitor project, primary screen (AID 1159). Note: test concentration not given here. Particulars: 45 min, higher = more signal, called active from +8 up or from −8 down.
Sequence of NADPH oxidase 2 (Homo sapiens) (P04839 whole entry, looked up): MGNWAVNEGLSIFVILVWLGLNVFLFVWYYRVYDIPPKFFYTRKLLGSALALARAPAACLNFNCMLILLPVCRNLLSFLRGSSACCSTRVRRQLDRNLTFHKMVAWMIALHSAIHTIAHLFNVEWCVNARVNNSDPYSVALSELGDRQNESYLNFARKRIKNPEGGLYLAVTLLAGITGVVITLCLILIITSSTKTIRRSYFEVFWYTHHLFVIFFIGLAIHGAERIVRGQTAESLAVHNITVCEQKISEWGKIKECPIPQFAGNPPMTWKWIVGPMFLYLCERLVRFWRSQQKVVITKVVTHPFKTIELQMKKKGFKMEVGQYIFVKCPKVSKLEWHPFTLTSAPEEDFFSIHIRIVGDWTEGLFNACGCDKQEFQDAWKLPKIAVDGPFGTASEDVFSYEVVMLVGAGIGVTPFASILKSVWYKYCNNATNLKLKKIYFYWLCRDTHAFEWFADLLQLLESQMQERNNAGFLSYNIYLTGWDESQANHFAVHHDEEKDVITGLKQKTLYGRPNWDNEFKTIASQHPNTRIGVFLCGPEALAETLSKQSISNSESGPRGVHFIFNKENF
Assay [19] concerns the target NADPH oxidase 4 (Homo sapiens) (UniProt Q9NPH5). Put plainly: compounds shifting NOX4 Amplex Red fluorescence – cell-based, HEK293-NOX4, tetracycline-induced, NOX inhibitor project, primary screen (AID 1160). Particulars: HEK293-NOX4, Amplex Red H2O2 fluorescence, 45 min; higher = more signal, called active from +8 up or from −8 down.
The target in assay [20] is NADPH oxidase 5 (Homo sapiens) (UniProt Q96PH1). Put plainly: compounds shifting NOX5 Amplex Red fluorescence – cell-based, HEK293-NOX5, NOX inhibitor project, primary screen (AID 1161). Particulars: HEK293-NOX5, ionomycin, 45 min, higher = more signal.
Sequence of NADPH oxidase 5 (Homo sapiens) (Q96PH1 whole entry, looked up): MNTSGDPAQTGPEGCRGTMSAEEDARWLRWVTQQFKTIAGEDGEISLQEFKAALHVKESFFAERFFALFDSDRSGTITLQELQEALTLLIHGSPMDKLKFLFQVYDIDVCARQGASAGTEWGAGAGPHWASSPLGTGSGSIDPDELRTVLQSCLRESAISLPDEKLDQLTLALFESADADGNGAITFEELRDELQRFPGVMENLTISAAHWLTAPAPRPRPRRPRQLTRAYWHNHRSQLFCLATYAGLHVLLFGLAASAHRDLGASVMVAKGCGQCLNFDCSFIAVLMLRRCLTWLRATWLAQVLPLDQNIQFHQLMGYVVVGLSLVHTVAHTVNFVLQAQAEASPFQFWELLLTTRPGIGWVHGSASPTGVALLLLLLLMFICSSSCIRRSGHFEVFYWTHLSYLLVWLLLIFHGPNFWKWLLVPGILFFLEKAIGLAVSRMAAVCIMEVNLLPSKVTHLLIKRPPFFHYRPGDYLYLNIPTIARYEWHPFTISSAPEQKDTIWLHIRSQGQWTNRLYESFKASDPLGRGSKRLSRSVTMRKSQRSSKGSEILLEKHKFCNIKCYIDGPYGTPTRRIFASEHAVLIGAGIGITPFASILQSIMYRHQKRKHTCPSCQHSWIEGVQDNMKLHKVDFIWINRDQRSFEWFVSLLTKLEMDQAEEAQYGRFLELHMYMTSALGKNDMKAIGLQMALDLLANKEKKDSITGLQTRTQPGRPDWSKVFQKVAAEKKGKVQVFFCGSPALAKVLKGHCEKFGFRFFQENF

Activity calls are given as the source filed them. Unless noted, the rule behind the calls is not given here.

Sequence of Streptavidin (Streptomyces avidinii) (P22629 whole entry, looked up): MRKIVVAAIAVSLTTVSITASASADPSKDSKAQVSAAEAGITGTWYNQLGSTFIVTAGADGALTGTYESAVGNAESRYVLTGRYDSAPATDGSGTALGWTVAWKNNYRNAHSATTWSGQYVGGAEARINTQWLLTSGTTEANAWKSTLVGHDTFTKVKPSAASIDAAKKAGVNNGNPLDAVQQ
Sequence of NADPH oxidase 4 (Homo sapiens) (Q9NPH5 whole entry, looked up): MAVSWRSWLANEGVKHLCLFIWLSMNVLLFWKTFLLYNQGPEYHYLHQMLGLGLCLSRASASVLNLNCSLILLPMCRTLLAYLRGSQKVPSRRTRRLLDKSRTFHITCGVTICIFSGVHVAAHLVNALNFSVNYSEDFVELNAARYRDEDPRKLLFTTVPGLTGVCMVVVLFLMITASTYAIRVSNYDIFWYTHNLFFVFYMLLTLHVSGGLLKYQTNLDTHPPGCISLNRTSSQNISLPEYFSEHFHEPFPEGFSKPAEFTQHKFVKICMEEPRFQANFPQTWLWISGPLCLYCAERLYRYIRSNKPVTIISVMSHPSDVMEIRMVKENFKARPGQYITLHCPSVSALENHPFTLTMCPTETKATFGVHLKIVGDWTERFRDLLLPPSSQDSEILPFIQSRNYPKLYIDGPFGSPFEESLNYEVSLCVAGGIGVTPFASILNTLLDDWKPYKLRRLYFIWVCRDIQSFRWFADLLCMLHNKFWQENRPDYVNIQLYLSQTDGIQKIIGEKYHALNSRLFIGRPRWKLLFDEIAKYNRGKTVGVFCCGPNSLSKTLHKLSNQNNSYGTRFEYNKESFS

With `CC(C)C(=O)N[C@H]1CCCN1C(=O)C=Cc1ccccc1`, the composite z-score in assay [1] worked out at 0.121; in [6], 0.111; in assay [7], 0.0173; with Torsin-1A (Homo sapiens) [8], 0.445; with Torsin-1A (Homo sapiens) [9], 0.231; in assay [10], 0.769. For the same molecule, the composite z-score in [12] was 0.271. Moreover, the z-score in assay [2] is 0.623 (inactive); in assay [3], 0.186 (inactive); in [4], -0.255 (inactive); in assay [5], -0.135 (inactive); in assay [11] it was -1.05 (inactive); in assay [13] it was 1.35 (inactive). In addition, the z-score in assay [14] was 0.627 (inactive); in assay [15], 0.632 (inactive); in [16], 0.346 (inactive); in assay [17] it was -0.53; in [18], 0.679 (inactive); in assay [19] it was 0.913 (inactive). Besides, in assay [20], the z-score is -0.732.

For the molecule `COC(=O)[C@@H]1CC[C@H](C)[C@@H](c2ccc(Br)cc2)N1C(=O)C(F)(F)F`, the composite z-score is -0.237 in assay [1]; -0.307 in assay [6]; -0.0944 in assay [7]; -0.179 with Torsin-1A (Homo sapiens) [8]; -0.835 with Torsin-1A (Homo sapiens) [9]; -0.14 in assay [10]. This molecule also gave a composite z-score in assay [12] of -0.103. Further, the z-score in assay [2] was -0.322 (inactive); in assay [3] it was -0.69 (inactive); in [4], 0.565 (inactive); in [5], -0.344 (inactive); in assay [11], -0.643 (inactive); in assay [13] it was 1.08 (inactive). The z-score was -0.0008 (inactive) in assay [14]; 0.266 (inactive) in [15]; 0.2 (inactive) in assay [16]; -0.56 in assay [17]; 0.301 (inactive) in assay [18]; 0.467 (inactive) in assay [19]. In assay [20], the z-score was 0.18.

For `COc1ccc(COC(=O)NN=C2C[C@@H](O)[C@@H](O)[C@@H]3[C@@H]4C(=O)N(C[C@@H]5CCCO5)C(=O)[C@@H]4CC[C@@H]23)cc1`, the composite z-score in [1] was 0.0073; in assay [6] it was 0.662; in assay [7] it was -0.15; in the assay with Torsin-1A (Homo sapiens) [8] it was 1.2; with Torsin-1A (Homo sapiens) [9] it was 1; in [10], 0.0407. In assay [12], this molecule gave a composite z-score of -0.235. Also, the z-score in [2] is 0.0894 (inactive); in assay [3] it was 1.2 (inactive); in [4], 0.338 (inactive); in assay [5], -0.959 (inactive); in assay [11] it was 1.08 (inactive); in assay [13], 3.44 (inactive). In addition, the z-score is 0.415 (inactive) in assay [14]; 1.3 (inactive) in assay [15]; 0.18 (inactive) in [16]; -0.0088 in [17]; -0.682 (inactive) in assay [18]; 0.995 (inactive) in assay [19]. Besides, the z-score in assay [20] was -0.0772.

With `C[C@H]1CC[C@@H](C(=O)O)N[C@@H]1c1cccc(N2CCCC2=O)c1`, the composite z-score is 0.0767 in assay [1]; -0.0712 in assay [6]; -0.134 in [7]; 0.203 in the assay with Torsin-1A (Homo sapiens) [8]; 0.286 with Torsin-1A (Homo sapiens) [9]; 0.189 in assay [10]. This molecule gave a composite z-score in [12] of -0.103. The z-score was 0.0659 (inactive) in assay [2]; -0.43 (inactive) in [3]; -0.437 (inactive) in [4]; -1.1 (inactive) in assay [5]; 1.04 (inactive) in assay [11]; 0.162 (inactive) in assay [13]. In addition, the z-score in [14] is 0.677 (inactive); in assay [15], 0.121 (inactive); in [16] it was 0.125 (inactive); in [17], 0.42; in assay [18], -0.207 (inactive); in assay [19], 0.00437 (inactive). Besides, the z-score in assay [20] came out at 0.682.

Regarding `CC1(C)O[C@H]2OC([C@H](O)CON3C(=O)c4ccccc4C3=O)[C@H](O)[C@H]2O1` (stereo not given in full), the composite z-score is -0.0105 in [1]; -0.467 in assay [6]; 0.0319 in assay [7]; 0.0012 in the assay with Torsin-1A (Homo sapiens) [8]; 0.129 in the assay with Torsin-1A (Homo sapiens) [9]; 0.0991 in assay [10]. Moreover, in assay [12], the composite z-score was -0.352. Further, the z-score in assay [2] was 0.929 (inactive); in assay [3], 0.425 (inactive); in assay [4], 0.831 (inactive); in [5], 0.266 (inactive); in [11], 0.336 (inactive); in [13], -0.36 (inactive). Moreover, the z-score in assay [14] is -0.215 (inactive); in assay [15] it was -0.356 (inactive); in [16], -0.266 (inactive); in [17] it was -0.339; in assay [18], 0.821 (inactive); in assay [19], 0.146 (inactive). For the same molecule, the z-score in [20] worked out at 0.145.

Source of the values: PubChem BioAssay.
